In PubChem BioAssay AID624330 (Southern Research Specialized Biocontainment Screening …, 2012):
The whole screen tested about 340,000 compounds, of which about 2,100 (0.62%) were called active.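 Rule for the calls: active = first-screen hits whose inhibition reached a set limit at any dose in the follow-up dose series; inconclusive = inhibition above the set first-screen limit but never retested; inactive = the rest.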 These entries were drawn from the full list. Potency and affinity values are given separately.

Target: Rac GTPase-activating protein 1 (Homo sapiens) (UniProt Q9H0H5)
Assay: MgcRacGAP GTPase-activating activity inhibitors, confirmation, biochemical, ADP Hunter fluorescence, primary and confirmatory (AID 624330);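 note: fluorescence reports GDP produced by GAP-driven GTP hydrolysis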
Settings: MgcRacGAP-stimulated Rac1 GTP hydrolysis, at 30 µM, stronger effect = higher value, GST-tagged Rac1 F28L mutant substrate

Sequence of Rac GTPase-activating protein 1 (Homo sapiens) (Q9H0H5 whole entry, looked up): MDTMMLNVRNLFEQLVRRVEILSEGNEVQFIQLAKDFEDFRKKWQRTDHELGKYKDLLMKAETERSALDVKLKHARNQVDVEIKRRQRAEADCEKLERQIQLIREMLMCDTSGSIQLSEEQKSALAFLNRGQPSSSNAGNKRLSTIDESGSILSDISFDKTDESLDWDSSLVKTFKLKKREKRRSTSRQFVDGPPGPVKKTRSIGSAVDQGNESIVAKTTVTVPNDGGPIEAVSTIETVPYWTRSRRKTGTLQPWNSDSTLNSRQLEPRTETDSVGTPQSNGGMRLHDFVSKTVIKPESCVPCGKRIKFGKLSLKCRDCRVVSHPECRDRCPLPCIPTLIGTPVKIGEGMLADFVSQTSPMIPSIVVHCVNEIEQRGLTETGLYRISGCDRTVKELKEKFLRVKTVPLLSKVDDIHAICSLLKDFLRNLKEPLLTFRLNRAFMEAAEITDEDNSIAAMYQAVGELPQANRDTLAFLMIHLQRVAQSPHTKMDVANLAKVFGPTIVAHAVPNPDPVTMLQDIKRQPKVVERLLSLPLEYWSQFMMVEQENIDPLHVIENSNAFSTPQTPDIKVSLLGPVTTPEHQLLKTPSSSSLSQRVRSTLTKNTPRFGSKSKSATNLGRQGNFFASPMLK

inhibition, inactive:
Cc1nc(Nc2nc(CSc3ccc(Cl)cc3)cc(=O)[nH]2)nc2ccccc12 4.96%
O=C(COC(=O)C1CC(=O)N(c2ccccc2)C1)c1ccccc1 (stereo not drawn) 4.11%
O=C1C(=Cc2ccccc2O)SC(=S)N1CCCN1CCOCC1 14.5%
O=C(CCCN1C(=O)/C(=C/c2ccccc2Cl)SC1=S)NCCCN1CCOCC1 12.8%
CCN(CC)C(=S)Nc1ccc2nc3n(c(=O)c2c1)CCCCC3 3.47%
O=C(Nc1ccccn1)c1cc2ccccc2cc1O 6.04%
O=C(O)c1ccccc1C(=O)Nc1ccccn1 3.57%
OCCSc1c(F)c(SCCO)c(SCCO)c(F)c1SCCO -1.8%
Cn1c(=O)[nH]c(=O)c2c1nc(NCCc1ccccc1)n2CC(O)COc1ccccc1 (stereo not drawn) 4.54%
CCOC(=O)C1(CCOC)CCN(C/C=C/c2ccccc2OC)CC1 5.1%
COc1cccc(/C=N/NC(=O)CNC(=O)c2cccnc2)c1O 5.08%
O=C(CNC(=O)c1ccncc1)N/N=C/c1cc(Br)ccc1O 3.51%
O=C(N/N=C/c1ccc(O)cc1O)c1ccncc1 31.7%
O=C(CNC(=O)c1ccco1)N/N=C/c1ccccc1[N+](=O)[O-] 16.6%
COc1cccc(/C=N/NC(=O)CNC(=O)c2cccs2)c1O 9.63%
O=C(CNC(=O)c1cccs1)N/N=C/c1ccccc1[N+](=O)[O-] 3.27%
O=C(CNC(=O)c1ccco1)N/N=C/c1cc(Br)ccc1O 5.36%
COc1ccc(Br)cc1/C=N/NC(=O)CNC(=O)c1cccnc1 -12.5%
O=C1OC(COc2ccc(Br)cc2)CN1c1ccccc1 (stereo not drawn) 0.77%
Cc1ccc(OCc2nnc(SC(C)C(=O)O)n2Cc2ccccc2)cc1 (stereo not drawn) -1.5%
O=C(COC(=O)[C@@H]1CC(O)CN1S(=O)(=O)c1ccc2c(c1)OCCO2)Nc1ccccc1F (stereo partly drawn) 1.86%
O=C(c1ccc(Cl)nc1)N1CCN(C/C=C/c2ccccc2)CC1 10.5%
O=C(CN1C(=O)NC2(CCc3ccccc32)C1=O)c1c[nH]c2ccccc12 (stereo not drawn) -3.1%
CN1CCN(C(c2cccc(Cl)c2)c2ccccc2Cl)CC1 (stereo not drawn) 7.6%
CC1(C)C(=O)N(c2ccccc2)C1c1ccccc1O (stereo not drawn) 3.93%
Oc1ccc(/C=N/NC(=S)Nc2cccnc2)c(O)c1O -102%
Oc1ccc(C=NNC(=S)Nc2cccnc2)nc1 7.4%
O=C(CCCCCNC(=O)c1ccccc1)N/N=C/c1ccc(F)cc1 6.47%
Cc1cccc(OCC(=O)NCC(=O)N/N=C/c2ccc(O)cc2O)c1 18.5%
O=C(COc1ccccc1)NCC(=O)N/N=C/c1ccccc1 5.67%
O=C(CCCCCNC(=O)c1ccccc1)N/N=C/c1ccccc1O 3.53%
FC(F)(F)c1cnc(COc2ccc(Cl)cc2Cl)c(Cl)c1 7.97%
COc1ccccc1-c1cc(C(=O)NCc2ccco2)no1 11.6%
CCN(C[C@H]1N[C@@](C)(C(=O)OC)[C@H]2C(=O)N(C)C(=O)[C@@H]12)C(=O)Nc1ccc(C(F)(F)F)cc1 4.98%
COCCn1c(SC(C(=O)Nc2cc(C)ccc2OC)c2ccccc2)nnc1-c1ccc(Cl)cc1 (stereo not drawn) 8.02%
CC(C)COP(=O)(OCC(C)C)C(O)c1ccc2c(c1)OCO2 (stereo not drawn) 2.18%
N#Cc1c(-c2ccccc2)ccn(Cc2ccc(Cl)cc2)c1=O 11.4%
COc1cc(CNC2CCCC2)cc(OC)c1 16.2%
COc1cc(CNC2CCCCC2OC)cc(OC)c1OC (stereo not drawn) 21.8%
Cc1ccc(C)c(N2CCN(C(=O)Cc3ccc(NC4=NC5CS(=O)(=O)CC5S4)cc3)CC2)c1 (stereo not drawn) 15.3%
O=C(CNc1ccccc1)N/N=C/c1ccc2c(c1)OCO2 1.14%
O=C(CNc1ccc2c(c1)OCO2)N/N=C\c1cn(Cc2ccccc2)c2ccccc12 9.72%
CCOC(=O)Cc1csc(SC(C)C(=O)NC2CCCCC2C)n1 (stereo not drawn) 10.4%
CC(=O)c1ccc(N2CCN(C(=O)c3noc4c3CSc3ccccc3-4)CC2)cc1 10.2%
O=S(=O)(NCC(c1cccnc1)N1CCN(c2ccc(F)cc2)CC1)c1cccs1 (stereo not drawn) 5.99%
c1ccc(CCn2nnnc2C(c2cccs2)N2CCOCC2)cc1 (stereo not drawn) 6.38%
COc1ccc(N2CCN(C(c3ccccc3)c3nnnn3Cc3ccc(F)cc3)CC2)cc1 (stereo not drawn) 19%
COc1ccc(N2CCN(C(c3cccs3)C(C)NS(C)(=O)=O)CC2)cc1 (stereo not drawn) 27.8%
Fc1ccc(N2CCN(C(c3cccs3)c3nnnn3CCc3ccccc3)CC2)cc1 (stereo not drawn) -2.42%
c1ccc(Cn2nnnc2C(c2cccnc2)N2CCN(c3ccccc3)CC2)cc1 (stereo not drawn) 2.89%
O=S(=O)(NCC(c1cccnc1)N1CCN(c2ccccc2)CC1)c1cccs1 (stereo not drawn) 2.98%
CCS(=O)(=O)NC(C)C(c1cccs1)N1CCN(c2ccc(F)cc2)CC1 (stereo not drawn) 8.25%
CC1CCCC(NC(=O)CN2C(=O)NC(C)(c3ccccc3)C2=O)C1C (stereo not drawn) 2.02%
O=C(N/N=C/c1ccoc1)c1ccc([N+](=O)[O-])cc1 3.91%
COc1cccc2cc(C(=O)N3CC(C)OC(C)C3)c(=O)oc12 (stereo not drawn) 5.05%
COC(=O)c1ccc(COC(=O)c2ccccc2OC)cc1 -1.87%
COc1ccc(C(=O)NNC(=O)c2ccccc2[N+](=O)[O-])cc1Br 2.78%
COc1ccc([C@H]2CC(=O)C=C(c3cccc(F)c3OC)C2)cc1 9.17%
Cc1ccc(C(=O)N2CCN(Cc3ccc4c(c3)OCO4)CC2)o1 3.03%
O=C(c1cccc(F)c1)N1CCN(c2ccc([N+](=O)[O-])c(N3CCOCC3)c2)CC1 9.81%
CN1C(=O)CSC1=S 6.82%
O=c1[nH]nc(CNc2cccc(C(F)(F)F)c2)c2ccccc12 7.15%
COc1ccc(OC)c(C(c2c(C)[nH][nH]c2=O)c2c(C)[nH][nH]c2=O)c1 12.8%
O=c1c(Cl)c(N2CCN(c3ccc(F)cc3)CC2)cnn1C12CC3CC(CC(C3)C1)C2 -5.26%
N#Cc1nnn2c1nc(N)c1c(F)cccc12 2.66%
Cc1ccc(S(=O)(=O)N(CC(=O)N2CCOCC2)c2ccccc2F)cc1 2.11%
COc1ccc(-c2nc3ccccc3s2)cc1NC(C)=O -7.89%
Oc1ccc(-c2nc3ccccc3s2)cc1 15.1%
Oc1cccc(-c2nc3ccccc3s2)c1 8.24%
COc1ccc(-c2nc3ccccc3s2)cc1O 11.7%
Cc1ccc(OCC(=O)N(Cc2cccc(F)c2)C2CCS(=O)(=O)C2)cc1 (stereo not drawn) 8.85%
COc1ccc(C(=O)Sc2nncc3ccccc23)cc1 -1.75%
O=C(Nc1ccccc1SC(=O)c1ccccc1)c1ccccc1 18.6%
CCc1nc2ccccc2c(C(=O)OCC(=O)N(C)Cc2ccccc2)c1C 3.21%
CCCCN(C)CCC(=O)Nc1ccc2c(c1)CCC2 6%
CCN(CC)CCNC(=O)c1ccc(NC(=O)c2ccc3c(c2)CCC3)cc1 3.69%
CSCC(=O)Nc1cc(C)on1 -9.86%
CCN(CC(=O)Nc1ccc(NC(C)=O)cc1)CC(=O)Nc1cc(C)on1 5.22%
O=C(NCc1ccccn1)Nc1cccc(F)c1 7.66%
C=CCN(CC=C)c1ncnc2[nH]ncc12 0.33%
COc1cc(C)c(S(=O)(=O)Nc2ccccc2F)cc1C 0.77%
CCn1nc(C(=O)NCc2nnc3ccccn23)c2ccccc2c1=O 2.43%
CCOC(=O)C1CN(S(=O)(=O)c2ccc(OC)cc2)c2cc(S(=O)(=O)CC)ccc2O1 (stereo not drawn) -8.53%
CC1=NN(C(N)=S)C(=O)C1N=Nc1ccc(Cl)cc1 (stereo not drawn) 13.3%
CC1=NN(C(N)=S)C(=O)C1N=Nc1ccc(Br)cc1 (stereo not drawn) 12.4%
CCC(C)NC(=O)CS(=O)Cc1nc(-c2cccc(C)c2)oc1C (stereo not drawn) 2.8%
CCn1cc(C(=O)N2CCN(c3ccccn3)CC2)c2cc(OC)c(OC)cc2c1=O -4.67%
CC1=C(C(N)=O)C(c2ccc(Cl)c(Cl)c2)n2ncnc2N1 (stereo not drawn) 3.56%
Cn1c(N2CCOCC2)c(C=O)c2ccccc21 8.54%
CN1CCN(c2c(/C=N/O)c3ccccc3n2C)CC1 28.5%
O=C(Nc1ccc(C(=O)O)cc1)/C(=C\c1ccco1)NC(=O)c1ccc(Br)cc1 18.2%
COc1ccc2c3c(cccc13)OC2=O 5.25%
COc1ccc2c3c(cccc13)C(=O)N(O)C2=O 1.13%
COc1ccc(CCNC(=O)c2nnc(Cc3c(F)cccc3Cl)o2)cc1OC 3.35%
O=C1OC(Cc2ccccc2)C(c2ccccc2)C1=O (stereo not drawn) 3.8%
O=C1N[C@H](Cc2ccccc2)CO1 3.86%
COc1ccc(Br)cc1C(=O)Nc1cccc(-c2nnc(-c3ccco3)o2)c1 -5.03%
COc1ccc(NC(=O)c2ccc(OC(F)F)cc2)cc1Cl -1.44%
